PubChem BioAssay (EPA / NIEHS)
Inconclusive results are not listed. Calls of active or inactive are those of the source. Rule for the calls, unless noted: active = hit-call score of the fitted dose curve at least 0.9, where 1 is the maximum; inconclusive = response in the unintended direction; inactive = score below 0.9.

Tests used:
[1] = ATG_M_06_TRANS: Attagene TRANS-FACTORIAL HepG2 Assay for M06 Transcription Factor (Internal Marker) (AID 2282983); settings: HepG2 Attagene TRANS M06 internal marker reporter;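 note: reporter transcript level by RT-PCR then capillary electrophoresis fluorescence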
Method in brief: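 HepG2 cells transiently transfected with GAL4-UAS multiple reporter units, dosed 24 h. Reporter RNA reverse-transcribed, PCR-amplified, 6-FAM-labeled, HpaI-digested and quantified by capillary electrophoresis; this internal-marker signal fitted upward relative to DMSO.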

[2] = molecular target: Nuclear receptor subfamily 4 group A member 2 (Homo sapiens) (UniProt P43354); assay: ATG_NURR1_TRANS: Attagene TRANS-FACTORIAL HepG2 Assay for human Nuclear Receptor Related Protein 1 (NURR1) (AID 2282985); settings: HepG2 Attagene TRANS reporter, mRNA readout
Method in brief: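 Cells: HepG2, transiently transfected. Exposure: 24 h. Detection: fluorescence of labelled RT-PCR products separated by capillary electrophoresis; upward fit versus DMSO.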

[3] = molecular target: Transcriptional activator Myb (Homo sapiens) (UniProt P10242); assay: ATG_Myb_CIS: Attagene CIS-FACTORIAL HepG2 Assay for human Myeloblastosis (Myb) Proto-Oncogene Transcription Factor (AID 2282986; active = hit-call score of the fitted dose curve at least 0.9, where 1 is the maximum; inactive = score below 0.9); settings: HepG2 Attagene CIS-FACTORIAL Myb reporter transcription; actives raise or lower the signal
Method in brief: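 After 24 h of compound dosing, total RNA from transfected HepG2 cells is reverse-transcribed and the reporter sequences amplified, labeled and separated by capillary electrophoresis. Values come from bidirectional fitting against DMSO.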

[4] = molecular target: Nuclear respiratory factor 1 (Homo sapiens) (UniProt Q16656); assay: ATG_NRF1_CIS: Attagene CIS-FACTORIAL HepG2 Assay for human Nuclear Respiratory Factor 1 (NRF1) Orphan Gene (AID 2282987; active = hit-call score of the fitted dose curve at least 0.9, where 1 is the maximum; inactive = score below 0.9); settings: HepG2 NRF1 cis-element reporter, Attagene multiplex; actives raise or lower the signal
Method in brief: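 Measured: fluorescent reporter-specific RT-PCR products from transfected HepG2 cells, separated by capillary electrophoresis. Exposure lasted 24 h. Analysis used bidirectional curve fitting with DMSO as negative control.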

[5] = molecular target: Hepatocyte nuclear factor 4-alpha (Homo sapiens) (UniProt P41235); assay: ATG_HNF4a_TRANS: Attagene TRANS-FACTORIAL HepG2 Assay for human Hepatocyte Nuclear Factor 4 alpha (HNF4a) (AID 2282982); settings: HepG2 HNF4a transactivation reporter, mRNA readout
Method in brief: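 Transfected HepG2 reporter cells are dosed for 24 h; reporter RNA is reverse-transcribed, amplified, fluorescently labelled and HpaI-digested before CE sizing. Positive-direction fit against DMSO.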

[6] = ATG_M_32_TRANS: Attagene TRANS-FACTORIAL HepG2 Assay for M32 Transcription Factor (Internal Marker) (AID 2282984); settings: HepG2 Attagene TRANS M32 internal marker reporter;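 note: transcript level of a background control reporter unit measured by RT-PCR and capillary electrophoresis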
Method in brief: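 Using transiently transfected HepG2 cells exposed to test chemicals for 24 h, reporter transcripts are converted to labelled cDNA fragments and quantified by capillary electrophoresis. DMSO defines the activity baseline.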

Measured: outcome

Transcriptional activator Myb (Homo sapiens), sequence (P10242 whole entry, looked up): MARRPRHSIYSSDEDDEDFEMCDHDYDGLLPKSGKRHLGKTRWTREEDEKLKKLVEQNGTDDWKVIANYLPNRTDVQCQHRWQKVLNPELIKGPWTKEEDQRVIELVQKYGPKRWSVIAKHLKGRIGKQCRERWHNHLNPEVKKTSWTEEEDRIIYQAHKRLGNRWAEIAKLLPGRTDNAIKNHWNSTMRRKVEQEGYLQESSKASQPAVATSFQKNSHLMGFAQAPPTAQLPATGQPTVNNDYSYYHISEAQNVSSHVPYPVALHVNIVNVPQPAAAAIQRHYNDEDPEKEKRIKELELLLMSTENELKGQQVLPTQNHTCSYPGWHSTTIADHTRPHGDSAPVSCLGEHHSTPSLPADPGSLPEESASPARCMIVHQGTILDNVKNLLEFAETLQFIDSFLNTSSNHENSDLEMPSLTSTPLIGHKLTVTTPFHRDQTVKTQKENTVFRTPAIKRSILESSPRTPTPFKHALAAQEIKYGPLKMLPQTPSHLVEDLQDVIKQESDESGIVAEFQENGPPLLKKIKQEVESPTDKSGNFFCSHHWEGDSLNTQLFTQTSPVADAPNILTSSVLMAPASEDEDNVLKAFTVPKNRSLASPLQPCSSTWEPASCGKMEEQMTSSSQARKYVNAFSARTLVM
Hepatocyte nuclear factor 4-alpha (Homo sapiens), sequence (P41235 whole entry, looked up): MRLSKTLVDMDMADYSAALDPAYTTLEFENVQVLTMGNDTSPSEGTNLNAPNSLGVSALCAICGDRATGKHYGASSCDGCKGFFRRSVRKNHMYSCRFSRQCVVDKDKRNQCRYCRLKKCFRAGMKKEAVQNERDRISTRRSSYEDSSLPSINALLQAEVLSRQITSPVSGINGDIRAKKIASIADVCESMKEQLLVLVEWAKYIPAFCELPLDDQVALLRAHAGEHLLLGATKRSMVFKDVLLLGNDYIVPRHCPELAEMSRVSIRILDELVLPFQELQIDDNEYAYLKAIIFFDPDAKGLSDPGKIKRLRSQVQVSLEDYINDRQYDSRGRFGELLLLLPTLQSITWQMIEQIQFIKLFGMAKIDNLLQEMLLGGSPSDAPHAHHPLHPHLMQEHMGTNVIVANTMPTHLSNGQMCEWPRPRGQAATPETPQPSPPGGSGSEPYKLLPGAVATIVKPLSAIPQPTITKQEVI
Nuclear respiratory factor 1 (Homo sapiens), sequence (Q16656 whole entry, looked up): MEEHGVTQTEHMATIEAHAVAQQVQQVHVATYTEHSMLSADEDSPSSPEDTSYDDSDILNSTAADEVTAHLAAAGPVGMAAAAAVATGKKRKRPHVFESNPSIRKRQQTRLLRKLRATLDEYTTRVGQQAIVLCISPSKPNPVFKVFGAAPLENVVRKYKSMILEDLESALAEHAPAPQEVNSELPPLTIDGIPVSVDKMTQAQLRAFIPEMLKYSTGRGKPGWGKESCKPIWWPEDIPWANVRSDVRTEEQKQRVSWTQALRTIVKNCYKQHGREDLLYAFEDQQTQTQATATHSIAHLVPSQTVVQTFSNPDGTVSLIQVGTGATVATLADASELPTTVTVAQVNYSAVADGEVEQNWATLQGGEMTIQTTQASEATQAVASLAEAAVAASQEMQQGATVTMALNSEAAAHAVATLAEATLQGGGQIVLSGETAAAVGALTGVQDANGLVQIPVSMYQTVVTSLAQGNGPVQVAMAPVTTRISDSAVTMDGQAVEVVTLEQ
Nuclear receptor subfamily 4 group A member 2 (Homo sapiens), sequence (P43354 whole entry, looked up): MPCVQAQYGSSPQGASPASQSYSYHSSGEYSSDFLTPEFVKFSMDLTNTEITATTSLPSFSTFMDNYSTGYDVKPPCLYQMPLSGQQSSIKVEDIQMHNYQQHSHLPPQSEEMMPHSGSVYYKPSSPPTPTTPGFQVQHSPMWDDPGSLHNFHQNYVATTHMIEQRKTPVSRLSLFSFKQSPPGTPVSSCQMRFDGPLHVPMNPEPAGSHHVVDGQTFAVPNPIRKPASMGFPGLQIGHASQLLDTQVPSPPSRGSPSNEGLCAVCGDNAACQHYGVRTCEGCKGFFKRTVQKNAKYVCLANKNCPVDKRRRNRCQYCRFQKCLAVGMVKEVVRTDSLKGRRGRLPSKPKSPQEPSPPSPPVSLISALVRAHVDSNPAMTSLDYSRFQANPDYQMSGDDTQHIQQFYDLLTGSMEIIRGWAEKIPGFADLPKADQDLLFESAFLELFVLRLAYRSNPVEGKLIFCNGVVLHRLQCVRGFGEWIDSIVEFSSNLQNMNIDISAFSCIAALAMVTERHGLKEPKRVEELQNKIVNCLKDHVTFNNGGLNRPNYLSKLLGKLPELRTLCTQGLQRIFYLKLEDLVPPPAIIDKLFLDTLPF

CC(=O)Nc1ccccc1O
inactive: [1] | [2] | [3] | [4]

CCC/C=C/C=O
inactive: [2] | [3] | [4]

ClCCCl
inactive: [1] | [2] | [3] | [4]

O=C[C@H](O)[C@H](O)[C@H](O)CO
inactive: [1] | [2] | [3] | [4]

CCCC(=O)OCCC(C)CCC=C(C)C (configuration not stated)
inactive: [5] | [1] | [6] | [3] | [4]

CC(C)[C@H]1CC[C@@H](C)CC1=O
inactive: [5] | [1] | [6] | [2] | [3] | [4]

O=c1[nH]c(=O)n([C@H]2CCCO2)cc1F
inactive: [5] | [1] | [2] | [3] | [4]

CO[Si](CCCn1c(=O)n(CCC[Si](OC)(OC)OC)c(=O)n(CCC[Si](OC)(OC)OC)c1=O)(OC)OC
inactive: [5] | [1] | [6] | [3] | [4]

O=C(COc1ccc(Cl)cc1)N1CCN(Cc2ccc3c(c2)OCO3)CC1
inactive: [5] | [1] | [6] | [4]

CNC[C@H](O)c1cccc(O)c1
inactive: [5] | [2] | [3] | [4]

Clc1sc(Cl)c(Cl)c1Cl
inactive: [1] | [6] | [3] | [4]

CC1(C)OC[C@@H]2O[C@@]3(C(=O)O)OC(C)(C)O[C@H]3[C@@H]2O1
inactive: [1] | [3] | [4]

CC(C)[C@@H]1CC[C@@H](C)CC1=O
inactive: [5] | [3] | [4]

CC(C)(C)C(=O)c1ccccc1
inactive: [5] | [1] | [3] | [4]

CC(C)Oc1ccccc1O
inactive: [1] | [2] | [3] | [4]

CNCCO
inactive: [5] | [1] | [2] | [3] | [4]

O=c1oc(=O)c2cc3c(=O)oc(=O)c3cc12
inactive: [5] | [1] | [6] | [2] | [3] | [4]

O=C(O)Cc1cccc2ccccc12
inactive: [5] | [1] | [2] | [3] | [4]

O=C(Cl)c1cccc(C(=O)Cl)c1
inactive: [5] | [1] | [6] | [4]

O=S(=O)(O)NC1CCCCC1
inactive: [5] | [3] | [4]

CCOc1ccccc1OCC
inactive: [5] | [1] | [2] | [3] | [4]

NCCNCCN
inactive: [5] | [1] | [6] | [3] | [4]

OCCOCCOCCOCCO
inactive: [5] | [1] | [6] | [2] | [3] | [4]

CN(C)C(=N)N=C(N)N
inactive: [1] | [6] | [3] | [4]

CC1(C)C(=O)N(Br)C(=O)N1Cl
inactive: [5] | [6] | [3] | [4]

C=C(C)C(=O)OCc1ccccc1
inactive: [5] | [6] | [2] | [3] | [4]

COc1ccc(Cl)cc1C
inactive: [1] | [3] | [4]
